Bioassay records from PubChem BioAssay.
ADAM17 inh: inhibits human ADAM17; P78536; inhibition, % at 6.95 µM; recombinant ADAM17, EDANS/DABCYL FRET peptide cleavage; actives 0.83% (n = 370,000);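 active = inhibition above the mean of compounds lying between control limits plus 3 SD, set per campaign, cut at about 8.5% in these data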;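 also: 0% = DMSO-only wells as the low control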
NPR2 activator: GC-B (human) receptor activation | HEK293-GC-B cells, CNP EC30, cGMP TR-FRET; 0% at EC30 CNP, 100% saturating CNP | activation, % at 10 µM | AID 1920062 | P20594 | actives 0.11% (n = 370,000);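 active = activation at 10 µM reaching about 35% in either raw or pattern-adjusted values, limit read from the data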
ADAM10 inh: inhibitors of human ADAM10; O14672; recombinant ADAM10, EDANS/DABCYL FRET peptide cleavage, 3 h; inhibition, % at 7 µM; actives 0.62% (n = 370,000); AID 720582;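 active = inhibition above a per-campaign cutoff equal to the mean of compounds falling between control-based bounds plus 3 SD, cut at about 20% in these data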;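 also: 0% = DMSO wells while the 100% control is not disclosed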
KLK7 zymogen act: activates the human kallikrein-7 zymogen | purified proKLK7, EDANS-DABCYL substrate fluorescence; 100% is mature enzyme control, 0% vehicle | activation, % at 7 µM | actives 0.9% (n = 370,000);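 active = activation above the mean of all tested compounds plus 3 SD, computed per campaign excluding outliers beyond control limits, cut at about 13% in these data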
Target sequence (P49862 whole entry, looked up): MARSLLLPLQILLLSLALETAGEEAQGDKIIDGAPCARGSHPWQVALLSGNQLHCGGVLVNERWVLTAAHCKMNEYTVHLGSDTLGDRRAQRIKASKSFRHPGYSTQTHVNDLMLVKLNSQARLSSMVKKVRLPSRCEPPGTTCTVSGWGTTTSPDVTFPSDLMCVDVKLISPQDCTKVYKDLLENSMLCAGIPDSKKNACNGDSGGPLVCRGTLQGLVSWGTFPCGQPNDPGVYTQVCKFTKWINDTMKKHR
GC-A act: GC-A (human) enzyme activation | activation, % at 10 µM | HEK293 GC-A cells, cGMP TR-FRET, EC30 ANP; 0% at EC30 ANP, 100% saturating ANP | AID 1671463 | actives 0.14% (n = 370,000) | P16066; in the data active = activation above about 40%
ADAM10 confirm: confirmation of inhibitors of human ADAM10; shares compounds with ADAM10 inh; ADAM10 QFRET peptide cleavage, EDANS fluorescence; inhibition, % at 6.95 µM; actives 1% (n = 2,100); AID 743208;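 active = inhibition above about 20% chosen separately for each screening run, limit read from the data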;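 also: 0% = DMSO wells and 100% = marimastat wells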
ADAM17 ctr: ADAM17 inhibition, counter-screen for ADAM10 exosite hits. shares compounds with ADAM10 inh. ADAM17 QFRET peptide cleavage, EDANS fluorescence. inhibition, % at 6.95 µM. actives 0.5% (n = 2,100). AID 743214;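 active = mean triplicate inhibition above the solvent-only control wells' mean plus 3 SD, cut at about 12% in these data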;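 also: 0% = DMSO wells and 100% = marimastat wells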
ADAM10 counter: counter-screen for ADAM17 exosite inhibitors: inhibitors of human ADAM10. shares compounds with ADAM17 inh. recombinant ADAM10, EDANS/DABCYL FRET peptide cleavage, 3 h. inhibition, % at 6.95 µM. actives 47% (n = 2,900). AID 743256;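 active = mean inhibition over the triplicate runs exceeds the activity threshold set in the earlier primary screen, cut at about 20% in these data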;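 also: 0% = DMSO wells and 100% = marimastat wells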
ADAM17 confirm: confirmation of inhibitors of human ADAM17; shares compounds with ADAM17 inh; recombinant ADAM17, EDANS/DABCYL QFRET peptide cleavage; inhibition, % at 6.95 µM; actives 65% (n = 2,900);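 active = mean inhibition across replicates above the hit cutoff set in the primary screen, cut at about 8.5% in these data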;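 also: 0% = DMSO wells and 100% = marimastat wells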
Active calls of the source: *; i = inactive; . = not tested or not shown. Shown are actives, neighbours in structure and some others; about 2.2% of the full set was active somewhere.

SMILES | ADAM17 inh | NPR2 activator | ADAM10 inh | KLK7 zymogen act | GC-A act | ADAM10 confirm | ADAM17 ctr | ADAM10 counter | ADAM17 confirm
C=CC[C@H](CC(=O)N(CCO)Cc1ccccc1)C(=O)N[C@H](COC(=O)[C@@H](CC=C)Cc1ccc(F)cc1)Cc1ccccc1 | 11* | -6 | 21* | 0 | -3 | 10 | 4 | 25* | 16*
CC(=O)Nc1ccc(SC[C@H](Cc2ccccc2)N2CC[C@@H](C(C)(C)C)CCC2=O)cc1 | 12* | 1 | 36* | 0 | -1 | 5 | 1 | 22* | 15*
CC#CCN1c2ccccc2[C@]23C[C@@H](C(=O)OC)N(C(=O)NC4CCCCC4)C2=NC(C(=O)OC)=C(C(=O)OC)[C@H]13 | 3 | -7 | 0 | -1 | -7 | . | . | . | .
Cc1ccc(SCC2(O)CCN(S(=O)(=O)c3ccc(Cl)cc3)CC2)cc1 | 17* | -1 | 29* | 1 | -4 | 3 | 0 | 28* | 16*
NC(=O)c1ccc(-c2ccc(Br)cc2)o1 | -9 | -6 | -28 | 0 | -1 | . | . | . | .
COc1ccccc1S(=O)(=O)N(C)C[C@@H]1Oc2cc(C#CCC(C)C)ccc2S(=O)(=O)N([C@H](C)CO)C[C@@H]1C | 11* | 1 | 26* | 0 | -1 | 8 | 3 | 46* | 26*
N#Cc1c(N)n(-c2ccc(O)cc2)c2nc3ccccc3nc12 | -34 | 1 | -89 | 2 | -1 | . | . | . | .
Nn1c(SCC(=O)Nc2nccs2)nnc1-c1cc(-c2ccc(F)cc2)n[nH]1 | 1 | -7 | 4 | 1 | -1 | . | . | . | .
Cc1ccc(NS(=O)(=O)c2ccc(Cl)c(NC(=S)NC(=O)C3CCCCC3)c2)cc1Cl | 13* | 10 | 27* | 0 | -4 | 16 | 5 | 46* | 27*
O=C(CSc1nnc(-c2ccc(Cl)cc2)n1Cc1ccco1)Nc1ccc(S(=O)(=O)Nc2nccs2)cc1 | 5 | 0 | 7 | 0 | -1 | . | . | . | .
O=C(Nc1ccc(OC(F)F)cc1)Nc1cccc(C(F)(F)F)c1 | 10* | -12 | 25* | 0 | 9 | 2 | 0 | 31* | 16*
O=C(CSC1CC(=O)N(CC(c2ccccc2)c2ccccc2)C1=O)Nc1ccc(Cl)cc1 (stereo not given) | 16* | -17 | 25* | 0 | -18 | 9 | 3 | 32* | 20*
CC(C)[C@@H](CO)N1Cc2nnn(Cc3ccccc3)c2-c2ccccc2S1(=O)=O | -2 | 9 | -5 | 0 | 3 | . | . | . | .
CC(C)(C)NC(=O)C(c1ccc(-c2ccccc2)cc1)N(C[C@H]1CC[C@@H]([C@@H]2CC[C@H](CO)O2)O1)C(=O)c1ccc(C(C)(C)C)cc1 (stereo not given in full) | 12* | 3 | 20* | 0 | -2 | 4 | 1 | 37* | 19*
COc1ccccc1/C=C1\SC(=S)N(CCC(=O)Nc2cc(C)on2)C1=O | -1 | -4 | -8 | 0 | -1 | . | . | . | .
COC(=O)c1ccccc1-c1ccc(/C=N/NC(=O)c2cc3ccccc3o2)o1 | -54 | 9 | -159 | -100 | 4 | . | . | . | .
N#Cc1c(-c2ccccc2F)cc(-c2cccnc2)nc1N | i | 5 | i | 9 | -2 | . | . | . | .
Cc1cc(C(O)c2ncc(-c3ccc(Oc4ccccc4)cc3)[nH]2)ccc1F (stereo not given) | 13* | -2 | 21* | 0 | 4 | 10 | 3 | 37* | 16*
CCCCn1c(=O)cc(C)n(-c2ccccc2)c1=O | 5 | 4 | -1 | 0 | 3 | . | . | . | .
COc1ccc(NC(=S)Nc2nc(CC(=O)Nc3ccccc3OC)cs2)cc1 | 9.3* | -13 | 24* | 0 | -11 | 8 | 2 | 17 | 14*
O=S(=O)(NCCOCC(F)(F)C(F)F)c1ccc2oc3ccccc3c2c1 | 9.5* | -3 | 29* | 0 | 0 | 1 | 0 | 32* | 21*
O=S1(=O)CCN2C(c3ccco3)=CSC2=N1 | 2 | -3 | -3 | 0 | 7 | . | . | . | .
COC(=O)[C@]12C[C@H](CC(=O)NCCc3ccccc3OC)C(=O)N(CCC3=CCCCC3)C1=C[C@H](C(C)C)O[C@@H]2C1CC1 | 2 | -1 | 5 | 1 | 1 | . | . | . | .
COc1ccc(OC)c(NC(=O)Cc2csc(NC(=O)Nc3ccccc3OC)n2)c1 | 4 | -4 | 5 | 0 | -10 | . | . | . | .
CC(C)c1c(C(=O)N/N=C/c2cccc3ccccc23)nnn1-c1nonc1N | 10* | -4 | 20* | 1 | -16 | 13 | 6 | 27* | 20*
SMILES | ADAM17 inh | NPR2 activator | ADAM10 inh | KLK7 zymogen act | GC-A act | ADAM10 confirm | ADAM17 ctr | ADAM10 counter | ADAM17 confirm
CCCCCC[C@H](CC)CN(C(=O)Oc1ccccc1)c1ccccc1 | -5 | -4 | -16 | 1 | 1 | . | . | . | .
O=C(O)c1ccccc1NS(=O)(=O)c1ccc(NNC(=S)Nc2ccc(OC(F)F)cc2)c([N+](=O)[O-])c1 | 11* | -1 | 24* | 0 | -9 | 0 | 0 | 19 | 12*
CC(C)(C)c1ccc(-c2cn(C[C@H](Cc3ccccc3)n3c(=O)c4ccccc4n3Cc3ccco3)nn2)cc1 | -6 | -3 | -37 | -2 | 2 | . | . | . | .
CC(C)C1S/C(=N/N=C/c2cccs2)NC1=O (stereo not given) | 9.4* | -2 | 29* | 0 | 4 | 1 | 0 | 8 | 5
CC(=O)C(=Cc1ccc(-c2ccccc2)cc1)C(=O)c1ccccc1 | 3 | 5 | 4 | 0 | 1 | . | . | . | .
O=C(CNc1ccc(C(F)(F)F)cc1)Nc1cccc(S(=O)(=O)N2CCCCC2)c1 | 9.8* | -4 | 22* | 0 | 2 | 7 | 2 | 54* | 27*
